Assay [1] deals with Zika virus NS2B-NS3 protease (linked construct). Description: Primary screen NINDS Rhodamine qHTS for Zika virus inhibitors (AID 1347160). Also: nearly all actives have a fitted effect of over 55% in size. Put shortly: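 Single-chain NS2B-NS3 protease, 25 nM, pH 8.0; compounds preincubated 15 min. Activity: Rhodamine110 release from 1.5 microM substrate over 15 min, room temperature, data fitted to 4-parameter Hill.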
In general terms: qHTS replaces the single test concentration by a dilution series.

Assay [2] deals with Calcium and integrin-binding protein 1 (Homo sapiens) (UniProt Q99828). Description: Primary qHTS for Identification of Calcium Integrin Binding Protein 1 (CIB1) Competitor (AID 1508620).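 Also: GST tagged CIB1 binding a fluorescein labelled alphaIIb integrin peptide tracer; top concentration of the series differs between compounds; % is scaled to controls: 0 for no effect and ±100 for the full control effect.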 Put shortly: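 Fluorescence polarization competition: CIB1-GST (1 uM final) preincubated with compound 15 min at room temperature, then FITC-labeled alphaIIb peptide (100 nM final) added for another 15 min. Polarization read at Ex 480/Em 540.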

Assay [3] concerns the target Glutathione peroxidase 1 (Homo sapiens) (UniProt P07203). Description: Primary qHTS Assay for Inhibitors of Recombinant Selenoprotein Glutathione Peroxidase 1 (GPX1) (AID 1845191). Also: nearly all actives have a fitted effect of over 65% in size. As to activity, negative = inhibition: % is scaled to controls: 0 for no effect and ±100 for the full control effect. Put shortly:
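GPX1 10 nM, GR 100 nM, GSH 1 mM, NADPH 0.5 mM, CHP 0.5 mM (final). 30-min cpd preincubation, RT. Ex340/Em450 read t=0, t=15 min.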

In assay [4] the target is Luciferin 4-monooxygenase (Photinus pyralis) (UniProt P08659). The assay can be described thus: Primary firefly luciferase (FLuc) qHTS assay for identification of artifact compounds. (AID 1845220).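 Also: plate controls were DMSO vehicle for no effect and no enzyme for full effect; nearly all actives have a fitted effect of over 60% in size.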 The settings on record: outcome: dose series up to 54.1 µM unless noted. Put shortly: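 In this counter-screen for luciferase artifacts, test compounds met substrate (10 uM each luciferin and ATP) before 10 nM enzyme started the reaction. Light output was measured 5 min later.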

Assay [5] concerns Nanoluciferase (engineered Oplophorus gracilirostris luciferase). The assay can be described thus: Primary Nanoluciferase (NLuc) qHTS assay for identification of artifact compounds. (AID 1845222).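 Also: NLuc secreted into diluted conditioned medium of S16 cells.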 Put shortly: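 Using secreted nanoluciferase in S16 culture medium (0.22 um filtered, 1:55 dilution), compounds were preincubated 15 min at RT. Signal was generated with Nano-Glo reagent (1:100) over 5 min.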

Assay [6] can be described thus: Primary redox qHTS assay for identification of artifact compounds. (AID 1845223).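 Also: 0% = DMSO and 100% = reference compound.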 The procedure, abridged:
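Redox-cycling detection via DTT (250 uM final) oxidation coupled to Amplex Red (25 uM)/HRP (250 mU/mL) in HBSS. 15 min preincubation plus 30 min after DTT, room temperature. Ex/Em 525/598 nm; 4-parameter Hill fit against DMSO and 10 uM DA3003.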

In a further assay the test system is HaCat. Description: Cytotoxic Profiling of Annotated Libraries Using Quantitative High-Throughput Screening (AID 1296008). Also: nearly all actives have a fitted effect of over 60% in size. As to max response: % is scaled to controls: 0 for no effect and ±100 for the full control effect. The note with it: Five cell lines viability, CellTiter-Glo ATP luminescence, 48-72 h; max response: stronger effect = lower value. The procedure, abridged: (§1)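 Compounds were pin-transferred onto cells and incubated 48 or 72 hr at 37 degree Celsius, 95% humidity. CellTiter-Glo was added, plates sat 10 min at room temperature, then ATP-coupled luminescence was imaged as the viability read-out.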
In general terms: Cellular ATP, detected with luciferase, serves as a proxy for viable cell number.

For the next assay, the system named is NIH3T3. The description is as above. The note with it: Five cell lines viability, CellTiter-Glo ATP luminescence, 48-72 h; max response: stronger effect = lower value. Put shortly: as §1
The test system of another assay is C33A. The assay can be described thus: Primary qHTS to identify gynecologic anti-cancer compounds using libraries of approved drugs and bioactive compounds (AID 1345084). Also: nearly all actives have a fitted effect of over 55% in size. Also: potency is read from the fitted curve at half-maximal effect. As to activity change, negative = cytotoxicity: % is scaled to controls: 0 for no effect and ±100 for the full control effect. The settings on record: Gynecologic cancer cell panel viability, ATPlite luminescence, 48 h; series mostly up to 57.5 µM. The procedure, abridged:
(§2)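 ATP-based viability (ATPlite), 1,000 cells/well, 16 h pre-incubation, 48 h compound at 37 C, 5% CO2, 15 min RT before read.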

Another assay deals with CAOV3. The description is as above. The note with it: Gynecologic cancer cell panel viability, ATPlite luminescence, 48 h; series mostly up to 57.5 µM. The procedure, abridged:
as §2

The next assay has as its system CASKI. The description is as above. The settings on record: Gynecologic cancer cell panel viability, ATPlite luminescence, 48 h; series mostly up to 57.5 µM. The procedure, abridged:
as §2

For another assay, the system named is Es-2. The assay is described as above. The settings on record: Gynecologic cancer cell panel viability, ATPlite luminescence, 48 h; series mostly up to 57.5 µM. Put shortly: as §2
The test system of another assay is Hek293T. Described as above. The settings on record: Gynecologic cancer cell panel viability, ATPlite luminescence, 48 h, control line for the selectivity index; series mostly up to 57.5 µM. The procedure, abridged: as §2
The next assay has as its system JEG-3. The description is as above. The note with it: Gynecologic cancer cell panel viability, ATPlite luminescence, 48 h; series mostly up to 57.5 µM. Put shortly:
as §2

Another assay relates to OV90. The description is as above. The note with it: Gynecologic cancer cell panel viability, ATPlite luminescence, 48 h; series mostly up to 57.5 µM. Put shortly:
as §2

In the next assay the test system is PA-1. Described as above. The settings on record: Gynecologic cancer cell panel viability, ATPlite luminescence, 48 h; series mostly up to 57.5 µM. The procedure, abridged:
as §2

A further assay relates to Tov-21-G. Described as above. The settings on record: Gynecologic cancer cell panel viability, ATPlite luminescence, 48 h; series mostly up to 57.5 µM. Put shortly: as §2
The next assay relates to Tov112D. The description is as above. The settings on record: Gynecologic cancer cell panel viability, ATPlite luminescence, 48 h; series mostly up to 57.5 µM. Put shortly:
as §2

For assay [7], the target named is Phospholipid hydroperoxide glutathione peroxidase GPX4 (Homo sapiens) (UniProt P36969). The assay can be described thus: Primary qHTS Assay for Inhibitors of Recombinant Selenoprotein Glutathione Peroxidase 4 (GPX4) (AID 1845192). Also: % is scaled to controls: 0 for no effect and ±100 for the full control effect; nearly all actives have a fitted effect of over 65% in size. The procedure, abridged:
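qHTS, GR-coupled: GPX4 200 nM + cpd 30 min RT → GSH 1 mM, NADPH 0.5 mM, GR 100 nM → CHP 0.5 mM start; fluor 340/450 at t0 and t15 min; no-enzyme wells as control.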

Assay [8] can be described thus: Primary fluorescence-based thiol-reactive (MSTI) qHTS assay for identification of artifact compounds. (AID 1845221).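 Also: thiol-reactive compounds lower the probe fluorescence signal; nearly all actives have a fitted effect of over 65% in size.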 Put shortly: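 A multi-concentration qHTS design tested compounds against 4 uM MSTI, pH 7.4 phosphate-buffered saline. Plates were protected from light for 1 h at room temperature before imaging fluorescence.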

A number with no mark means an inactive call. Records with an inconclusive call do not appear. The source made the active and inactive calls. Calls follow the shape of the dose curve; as a rule, active = well fitted curve in the direction sought with a large enough effect; inconclusive = small, poorly fitted or top-dose-only effect, or another doubt; inactive = no such curve, though single readings can be large; an effect the other way counts as inactive or inconclusive.

Sequence of Glutathione peroxidase 1 (Homo sapiens) (P07203 whole entry, looked up): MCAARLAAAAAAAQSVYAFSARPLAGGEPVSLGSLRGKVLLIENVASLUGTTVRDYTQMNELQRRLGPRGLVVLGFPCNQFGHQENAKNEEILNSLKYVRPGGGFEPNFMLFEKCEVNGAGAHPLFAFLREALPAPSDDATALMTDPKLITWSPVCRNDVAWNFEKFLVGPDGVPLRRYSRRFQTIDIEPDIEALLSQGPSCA
Sequence of Calcium and integrin-binding protein 1 (Homo sapiens) (Q99828 whole entry, looked up): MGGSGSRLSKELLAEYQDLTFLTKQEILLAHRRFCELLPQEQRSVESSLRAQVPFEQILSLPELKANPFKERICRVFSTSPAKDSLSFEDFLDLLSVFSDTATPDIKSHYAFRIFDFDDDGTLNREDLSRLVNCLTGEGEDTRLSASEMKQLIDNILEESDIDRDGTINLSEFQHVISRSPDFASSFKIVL
Sequence of Phospholipid hydroperoxide glutathione peroxidase GPX4 (Homo sapiens) (P36969 whole entry, looked up): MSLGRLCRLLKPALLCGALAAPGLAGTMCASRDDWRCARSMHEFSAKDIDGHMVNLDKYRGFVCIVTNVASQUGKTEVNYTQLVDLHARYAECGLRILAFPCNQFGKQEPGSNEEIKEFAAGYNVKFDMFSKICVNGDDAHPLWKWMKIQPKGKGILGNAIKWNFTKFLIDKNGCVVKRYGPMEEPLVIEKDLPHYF

Take `COc1cc2c(cc1O)C1(C)CCC(O)C(C)(C)C1CC2=O` (stereo not given): the Potency result (in assay [1]; in [2]; in assay [3]; in assay [5]; in assay [6]; with C33A) was “inactive” in each case. Moreover, the Potency result in the assay with CAOV3, with CASKI, with Es-2, in the assay with Hek293T, in the assay on JEG-3 and in the assay on OV90 was “inactive” throughout. Further, the Potency result in the assay on PA-1, with Tov-21-G and with Tov112D was “inactive” in each case. For the same compound, the compound was called inactive (in assay [4]; in the assay with HaCat; in the assay on NIH3T3).
Turning to `CO[C@@H]1[C@@H](O)[C@@H](O[C@H]2CC[C@]3(C=O)C4CC[C@]5(C)[C@@H](C6=CC(=O)OC6)CC[C@]5(O)[C@@H]4CC[C@H]3C2)O[C@@H](C)[C@H]1O[C@@H]1O[C@H](CO[C@@H]2O[C@H](CO)[C@@H](O)[C@H](O)[C@H]2O)[C@@H](O)[C@H](O)[C@H]1O` (stereo not given in full), the Potency entry in assay [1], in assay [2], in assay [3] and in assay [7] was “inactive” in each case. The activity change, negative = inhibition in assay [4] is -6.08% [at 11.6 µM]. Besides, in [8], the activity change, negative = thiol reactive was 52.3% [at 11.5 µM]. Moreover, the activity, negative = inhibition in [5] is 1.53% [at 11.6 µM]. Further, the redox activity (% of DA3003) in [6] was 5.87% [at 11.5 µM]. Moreover, the max response in the assay with HaCat was -22.5%. In addition, the compound was called inactive in the assay with NIH3T3. Moreover, the Potency in the assay on C33A is 3.55 µM (active); in the assay with Es-2, 2 µM (active); with Tov-21-G, 3.55 µM (active); in the assay on Tov112D, 2.51 µM (active). The activity change, negative = cytotoxicity in the assay with CAOV3 was -17.5% [at 11.6 µM]; in the assay on CASKI, 13.6% [at 11.6 µM]; in the assay on JEG-3, -2.75% [at 11.6 µM]; in the assay on OV90, 8.02% [at 11.6 µM].
On to `CCOC(=O)c1ccc(-c2ccc(OC(=O)N(C)Cc3cccc(-c4ccncc4)c3)cc2)cc1`, for which the Potency result in assay [1], in assay [2], in [3], in [7], in assay [8] and in assay [5] was “inactive” in each case. Moreover, the Potency result (in assay [6]; in the assay on CAOV3; with CASKI; with Es-2; in the assay on Hek293T; in the assay on JEG-3) was “inactive” in each case. Further, the Potency result with OV90, in the assay with PA-1, in the assay on Tov-21-G and in the assay on Tov112D was “inactive” in each case. For the same compound, the call in assay [4] was inactive. Also, the max response with HaCat was -8.03%.
In the case of `COC1(C[S@@](=O)c2ccccc2)CCN(CCc2c[nH]c3ccc(F)cc23)CC1`, the Potency entry in assay [1], in assay [2], in assay [3], in assay [7], in assay [5] and in assay [6] was “inactive” throughout. Moreover, the Potency result with C33A, in the assay with CAOV3, in the assay on CASKI, in the assay with Es-2, with Hek293T and with JEG-3 was “inactive” throughout. The Potency entry in the assay with OV90, with PA-1, in the assay with Tov-21-G and in the assay on Tov112D was “inactive” throughout. Further, in assay [4], the compound was classed as inactive. The max response with HaCat was 3.53%; in the assay on NIH3T3, 1.71%.
Take `C[C@]12CC[C@H](O)CC1=CC[C@@H]1C2CC[C@]2(C)[C@@H](C3=CC(=O)OC3)CC[C@]12O` (stereo not given in full): the Potency result in assay [1], in [2], in [3], in [8], in assay [5] and in assay [6] was “inactive” throughout. For the same compound, the Potency entry in the assay on CASKI is “inactive”. For the same compound, in [4], the compound was called inactive. Also, the max response in the assay with NIH3T3 is -1.39%. For the same compound, the Potency in the assay on Es-2 was 11.2 µM (active); in the assay with Tov-21-G it was 10 µM (active); in the assay on Tov112D, 7.08 µM (active).

The values above are taken from PubChem BioAssay (NCATS).
